In all, about 360,000 compounds went through this assay and about 1,100 (0.31%) were called active. The full list was thinned out, with actives kept by preference. Values without a mark were called inactive. Cut-off read from the data, not from the text of the source: active = activity change below about -30%; inactive = the rest.
system: cytosolic chaperonin (CCT/TRiC complex); assay: High-Throughput Screening for Modulators of Cytosolic Chaperonin Activity; settings: purified chaperonin ATPase assay, HTRF ADP detection, 30 min; active compounds read low
Excerpt: The eukaryotic chaperonin named TRiC (for TCP-1 ring complex), also called CCT (for chaperonin containing TCP1), is an essential and conserved chaperone required for the folding and activation of 10-15% of the proteins encoded by the human genome. […] Despite its central role in cellular folding, little is known about TRiC mechanism and mode of substrate binding. Currently, no specific TRiC inhibitors are available. Given the early promise of other chaperone-directed inhibitors as cancer therapeutics (e.g. HSP90 inhibitors), inhibitors of TRiC activity may also selectively target transformed cells and have potential use as therapeutics for cancer.
To this end, a miniaturized assay was developed to screen against the Molecular Libraries Small Molecule Repository (MLSMR).
NIH Chemical Genomics Center [NCGC]
NIH Molecular Libraries Probe Centers Network [MLPCN]
Assay Submitter (PI): Judith Frydman, Stanford University
1.5 uL/well TRiC enzyme suspended in buffer (30 mM TRIS pH7.4, 100 mM KCl, 5 mM MgCl2, 1 mM DTT) was added with BioRAPTR FRD dispenser at 40 nM or 20 nM (based on the enzymatic activity of used batches) final concentration to a white solid bottom medium binding 1536-well plate (Greiner Bio-One, Monroe, NC), and quickly spanned down. 23 nl/well of compound solutions in DMSO were added with a pintool transfer (Kalypsis, San Diego, CA) at a single 76 uM final concentration. Next, 1.5 µl/well ATP was dispensed with BioraptR at 10 uM final concentration after which the plates were incubated at 37 deg C for 30 min. HTRF(R) Transcreener(R) ADP (Cisbio US, Bedford, MA) detection reagents were prepared accordingly to the protocol and dispensed into the plate (1.5 uL/well each), incubated for 30 min at ambient temperature. Then, the plates were read using Envision reader with excitation at 330nm and emission at 615nm (Eu(3)-Cryptate donor signal) and 665nm (d2 acceptor signal). The ratio of […] was calculated for each well.
% is set by controls: 0 for no effect and ±100 for the full control effect.

| Structure (SMILES) | activity change |
| --- | --- |
| CSC1=NP(=S)(SC)N(C)c2nc3n(c21)CCC3 (stereo not given) | -0.177% |
| Cc1ccc(Cn2nnnc2CN2CCC(n3nnc4ccccc43)CC2)cc1 | -0.0525% |
| O=C1NC(=O)C(Cc2ccccc2)C(=O)N1 | -0.218% |
| CC(=O)Cc1ccc(OC(C)C)cc1 | -4.19% |
| COc1ccc(CCn2c(O)c(C=NC3CC3)c(=O)[nH]c2=O)cc1OC | -0.86% |
| CC(C)(C)c1ccc(OC(=O)N2CCCCC2)cc1 | -0.84% |
| Nc1ccc([N+](=O)[O-])cc1 | -35.1% (active) |
| O=C1NC(=O)C(C/C=C/c2ccccc2)C(=O)N1 | -117% (active) |
| CCOC(=O)c1c(C)c(C(=O)N2CCC3(CC2)OCCO3)c(C)n1CC | -3.47% |
| COCCNC(=O)CN1C2CCC1CC(O)(c1cccnc1)C2 (stereo not given) | 0.503% |

— PubChem BioAssay AID651819 (National Center for Advancing Translational Sciences (NCATS), 2012)
